In PubChem BioAssay:
Active and inactive are the calls of the source.

Legend:
[1] = binders of probe aFSTL3 on microarray, primary screen, stem cell growth factor project, biochemical, small-molecule microarray, fluorescence 635/667 (AID 1064); conditions: higher = more signal;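 also: measures binding of the biotinylated anti-FSTL3 antibody to printed compounds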
[2] = binders from COS7 lysate, DM2A8 probe, primary screen, torsin A project, cell lysate, small-molecule microarray, fluorescence 635/667 (AID 1065); conditions: higher = more signal, COS7 lysate expressing mutant human TOR1A
[3] = binders of probe aFGF2 on microarray, primary screen, stem cell growth factor project, biochemical, small-molecule microarray, fluorescence 635/667 (AID 1067); conditions: higher = more signal;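 also: measures binding of biotinylated aFGF2 protein to printed compounds on slides; z-score merges feature fluorescence and signal-to-noise across triplicate slides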
[4] = binders of probe aFGF10 on microarray, primary screen, stem cell growth factor project, biochemical, small-molecule microarray, fluorescence 635/667 (AID 1071); conditions: higher = more signal;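 also: score merges 667 nm spot intensity and signal to noise from triplicate slides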
[5] = molecular target: Neurogenic locus notch homolog protein 2 (Homo sapiens) (UniProt Q04721); experiment: Notch2 binders on small-molecule microarrays, primary screen, biochemical, small-molecule microarray, 635 nm fluorescence, stem cell growth factors (AID 1073); conditions: Notch2 binding, higher = more signal
[6] = molecular target: Pro-neuregulin-1, membrane-bound isoform (Homo sapiens) (UniProt Q02297); experiment: NRG1 binders on small-molecule microarrays, primary screen, psychiatric disease protein project, biochemical, small-molecule microarray, fluorescence 635/667 (AID 1075); conditions: NRG1 binding, 635 nm fluorescence, higher = more signal;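 also: score combines 667 nm spot fluorescence with signal to noise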
[7] = system: Neuregulin-1 EGF-like domain; experiment: binders of neuregulin-1 EGF-like domain, primary screen, biochemical, small-molecule microarray, 635 nm fluorescence (AID 1081); conditions: small-molecule microarray binding, higher = more signal;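 also: binding of the protein to compounds printed on small-molecule microarray slides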
[8] = FRG1 promoter luciferase signal modulators, primary screen, FRG1 inhibition for FSHD, cell-based, C2C12 myotubes, firefly/Renilla luciferase, luminescence (AID 1084); conditions: higher = more signal, called active from +8 up or from −8 down
[9] = binders of probe aFST on microarray, primary screen, stem cell growth factor project, biochemical, small-molecule microarray, fluorescence 635/667 (AID 1086); conditions: higher = more signal;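 also: score merges 667 nm fluorescence with signal-to-noise of each printed compound spot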
[10] = binders of probe aHhip on microarray, primary screen, stem cell growth factor project, biochemical, small-molecule microarray, fluorescence 635/667 (AID 1087); conditions: higher = more signal;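 also: score merges spot fluorescence at 667nm with spot signal to noise ratio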

Pro-neuregulin-1, membrane-bound isoform (Homo sapiens), sequence (Q02297 whole entry, looked up, the tested form may be a part, canonical isoform): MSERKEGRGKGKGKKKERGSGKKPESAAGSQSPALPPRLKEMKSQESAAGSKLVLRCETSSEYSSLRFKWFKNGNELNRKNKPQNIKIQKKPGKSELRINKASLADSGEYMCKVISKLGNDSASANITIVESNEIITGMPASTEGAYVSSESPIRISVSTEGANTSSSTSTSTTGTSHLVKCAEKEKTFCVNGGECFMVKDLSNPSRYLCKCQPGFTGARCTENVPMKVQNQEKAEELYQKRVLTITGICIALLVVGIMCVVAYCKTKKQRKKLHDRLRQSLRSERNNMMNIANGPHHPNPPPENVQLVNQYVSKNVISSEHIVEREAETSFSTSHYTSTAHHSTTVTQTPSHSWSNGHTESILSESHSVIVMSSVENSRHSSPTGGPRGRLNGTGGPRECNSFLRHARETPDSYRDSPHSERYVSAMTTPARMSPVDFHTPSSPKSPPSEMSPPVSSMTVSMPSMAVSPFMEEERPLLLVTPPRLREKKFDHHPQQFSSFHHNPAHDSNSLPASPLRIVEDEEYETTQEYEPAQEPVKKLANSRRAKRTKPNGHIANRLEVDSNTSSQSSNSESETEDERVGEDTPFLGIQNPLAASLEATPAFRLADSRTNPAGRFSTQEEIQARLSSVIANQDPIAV
Neurogenic locus notch homolog protein 2 (Homo sapiens), sequence (Q04721 whole entry, looked up, canonical isoform): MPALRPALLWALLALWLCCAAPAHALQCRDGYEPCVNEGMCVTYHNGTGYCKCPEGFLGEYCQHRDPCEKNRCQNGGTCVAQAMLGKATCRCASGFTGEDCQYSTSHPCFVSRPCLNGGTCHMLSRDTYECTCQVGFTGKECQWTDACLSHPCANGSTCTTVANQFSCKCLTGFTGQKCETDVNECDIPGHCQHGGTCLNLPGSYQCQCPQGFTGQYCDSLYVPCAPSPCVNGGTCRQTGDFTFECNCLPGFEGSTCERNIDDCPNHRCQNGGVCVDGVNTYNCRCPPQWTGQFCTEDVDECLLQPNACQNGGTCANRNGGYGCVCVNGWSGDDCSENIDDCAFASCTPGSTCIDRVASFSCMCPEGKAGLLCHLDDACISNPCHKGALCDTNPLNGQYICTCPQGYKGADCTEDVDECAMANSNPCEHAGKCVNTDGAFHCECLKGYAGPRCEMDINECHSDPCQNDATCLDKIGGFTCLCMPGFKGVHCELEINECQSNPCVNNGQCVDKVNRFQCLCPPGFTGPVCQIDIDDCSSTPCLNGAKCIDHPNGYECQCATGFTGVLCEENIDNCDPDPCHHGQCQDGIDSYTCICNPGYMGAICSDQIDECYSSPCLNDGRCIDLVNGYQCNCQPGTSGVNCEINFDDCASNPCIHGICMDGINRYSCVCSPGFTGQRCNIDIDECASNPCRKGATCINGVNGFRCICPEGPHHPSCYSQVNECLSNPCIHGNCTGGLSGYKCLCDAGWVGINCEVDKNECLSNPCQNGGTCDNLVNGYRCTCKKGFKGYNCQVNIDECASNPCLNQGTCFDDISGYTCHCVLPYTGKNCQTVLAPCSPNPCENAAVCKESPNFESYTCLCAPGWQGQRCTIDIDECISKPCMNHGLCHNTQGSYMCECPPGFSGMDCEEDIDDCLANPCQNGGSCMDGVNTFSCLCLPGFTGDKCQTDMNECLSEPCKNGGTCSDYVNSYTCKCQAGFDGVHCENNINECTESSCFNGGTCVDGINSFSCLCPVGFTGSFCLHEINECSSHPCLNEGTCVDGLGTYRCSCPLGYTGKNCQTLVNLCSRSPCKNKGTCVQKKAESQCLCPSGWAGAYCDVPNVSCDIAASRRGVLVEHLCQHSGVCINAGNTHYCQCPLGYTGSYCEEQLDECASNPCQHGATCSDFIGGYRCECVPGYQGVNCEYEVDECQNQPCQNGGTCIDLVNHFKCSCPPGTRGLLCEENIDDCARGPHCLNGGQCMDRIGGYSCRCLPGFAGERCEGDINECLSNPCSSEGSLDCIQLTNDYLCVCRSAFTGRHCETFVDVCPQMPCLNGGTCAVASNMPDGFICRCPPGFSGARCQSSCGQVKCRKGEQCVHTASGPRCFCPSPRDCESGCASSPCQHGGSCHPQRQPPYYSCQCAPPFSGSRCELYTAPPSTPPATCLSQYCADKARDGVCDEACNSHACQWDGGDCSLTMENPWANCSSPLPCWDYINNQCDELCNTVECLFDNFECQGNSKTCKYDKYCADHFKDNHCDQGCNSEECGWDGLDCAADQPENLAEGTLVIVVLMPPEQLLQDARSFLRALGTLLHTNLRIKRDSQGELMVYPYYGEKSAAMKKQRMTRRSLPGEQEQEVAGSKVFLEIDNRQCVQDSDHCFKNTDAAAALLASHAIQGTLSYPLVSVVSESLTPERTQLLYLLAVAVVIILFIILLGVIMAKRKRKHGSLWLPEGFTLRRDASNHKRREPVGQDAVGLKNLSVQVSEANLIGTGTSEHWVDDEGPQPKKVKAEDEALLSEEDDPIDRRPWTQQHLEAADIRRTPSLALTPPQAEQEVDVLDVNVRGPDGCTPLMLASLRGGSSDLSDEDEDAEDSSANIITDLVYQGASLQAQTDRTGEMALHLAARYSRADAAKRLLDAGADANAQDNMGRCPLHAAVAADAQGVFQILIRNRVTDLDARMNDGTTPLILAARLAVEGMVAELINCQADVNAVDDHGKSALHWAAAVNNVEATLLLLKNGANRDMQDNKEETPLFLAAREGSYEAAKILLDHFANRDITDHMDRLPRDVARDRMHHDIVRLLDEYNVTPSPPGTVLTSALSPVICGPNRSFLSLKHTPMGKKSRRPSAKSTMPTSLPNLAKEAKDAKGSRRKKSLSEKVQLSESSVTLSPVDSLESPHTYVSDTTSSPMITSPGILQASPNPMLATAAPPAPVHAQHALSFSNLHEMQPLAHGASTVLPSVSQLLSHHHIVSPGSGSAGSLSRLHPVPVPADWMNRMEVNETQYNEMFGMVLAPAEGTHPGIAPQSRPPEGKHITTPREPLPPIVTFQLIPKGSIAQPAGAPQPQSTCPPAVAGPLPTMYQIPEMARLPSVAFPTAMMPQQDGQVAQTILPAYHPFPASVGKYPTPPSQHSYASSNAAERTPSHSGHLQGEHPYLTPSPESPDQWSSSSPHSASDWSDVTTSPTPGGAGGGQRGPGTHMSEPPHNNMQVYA

Row | Compound | composite z-score [1] | composite z-score [2] | composite z-score [3] | composite z-score [4] | composite z-score [5] | composite z-score [6] | composite z-score [7] | z-score [8] | composite z-score [9] | composite z-score [10]
1 | [N-]=[N+]=NCc1ccccc1[C@H]1OC(c2ccc(OCCCO)cc2)=N[C@@]1(CCS(=O)(=O)c1ccccc1)C(=O)N1CCOCC1 | 0.476 | 0.525 | 0.221 | 1.03 | 1.63 | 2.18 | 1.16 | 0.51 (inactive) | 1.86 | -0.0391
2 | C=C[C@H](C)[C@@H](O)c1ccc(O)c2ccccc12 | -0.161 | -0.0359 | 0.126 | -0.749 | -1 | -0.329 | -0.158 | -0.202 (inactive) | -1.03 | 0.0274
3 | COc1ccc([Si](C)(C)[C@@H]2[C@@H](CC(=O)N(CCO)Cc3ccccc3)O[C@]3(C(=O)N(C)c4ccccc43)[C@H]2C)cc1 | 1.02 | -0.135 | -0.0336 | 0.628 | 0.525 | 0.872 | 1.11 | -2.19 (inactive) | 1.21 | 0.411
4 | CC(C)C(=C=CC[C@H](O)c1cccc(OCCO)c1)C[C@H](O)COCc1ccccc1 | -0.222 | 0.0852 | -0.095 | 0.659 | -0.139 | 1.67 | 1.13 | 0.724 (inactive) | -0.22 | -0.0994
5 | C=CCN1C(=O)[C@]2(O[C@H](CCO)[C@@H]([Si](C)(C)c3ccc(OC)cc3)[C@@H]2C)c2cc(NC(=O)[C@H](C)O)ccc21 | -0.561 | 0.363 | -0.0158 | 1.08 | 0.327 | 1.35 | 1.2 | -3.94 (inactive) | -0.412 | -0.216
6 | COc1ccc(C(=O)Nc2cccc(CN3C(=O)[C@@]4(O[C@@H](CCn5cc(CCO)nn5)[C@H]([Si](C)(C)c5ccc(OC)cc5)[C@H]4C)c4ccccc43)c2)cc1 | -0.115 | 0.485 | -0.0381 | 0.205 | 1.12 | 1.08 | 1.11 | -3.09 (inactive) | 0.407 | -0.0994
7 | CS(=O)(=O)CCOC(=O)C1=CC(CCCO)=CC(c2cccs2)N(Cc2cc3c(cc2Br)OCO3)C=C1C(=O)OCCS(C)(=O)=O (stereo not given) | -0.281 | 0.24 | 0.0737 | 0.517 | 1.5 | 1.88 | 1.31 | -1.91 (inactive) | 0.827 | 0.463
8 | Cc1cc(C)c(C(O)C2C=CC3C(=O)N(C)C(=O)C3N2Nc2ccccc2)c(C)c1 (stereo not given) | 1.19 | 0.732 | 0.462 | 0.93 | 1.64 | 1.26 | 1.27 | 0.016 (inactive) | 2.01 | 0.872
9 | CO[C@H]1O[C@H](CO)[C@@H](OC(=O)Nc2ccc3c(c2)OCO3)[C@H](OC(=O)Nc2ccccc2)[C@H]1OC(=O)Nc1ccccc1 | -0.142 | 0.436 | 0.0166 | 1 | 0.828 | 1.12 | 1.35 | 2.74 (inactive) | 0.697 | -0.0645
10 | O=C1N(CCS(=O)(=O)c2ccccc2)Cc2ccccc2[C@H]2OC(c3ccc(OCCCO)cc3)=N[C@@]12CCS(=O)(=O)c1ccccc1 | 1.11 | 0.994 | 0.145 | 0.784 | 1.37 | 1.62 | 1.36 | -2.53 (inactive) | 0.593 | -0.189
11 | COCCCNC(=O)[C@@]1(c2ccc([N+](=O)[O-])cc2)CC(=O)N(CC23CC4CC(CC(C4)C2)C3)[C@@H]1c1ccc(CO)cc1 | -0.46 | 0.666 | -0.0453 | 0.264 | 1.36 | 0.43 | 1.17 | -2.08 (inactive) | 0.573 | -0.0296
12 | NC(=O)NCC#Cc1ccc2c(c1)[C@]1(C(=O)N2)[C@H](C(=O)N2CCCCCCC2)[C@H]2C(=O)O[C@H](c3ccccc3)[C@H](c3ccccc3)N2[C@@H]1c1ccc(OCCO)cc1 | 3.14 | 0.756 | 0.326 | 0.904 | 0.481 | 0.463 | 0.292 | 0.832 (inactive) | 3.05 | 3.7
13 | COc1ccc(CCNC(=O)[C@@H]2c3ccccc3C(=O)N(Cc3ccc(OC(F)(F)F)cc3)[C@H]2c2ccc(CO)cc2)cc1 | 0.111 | 0.321 | -0.0937 | 0.252 | 0.0125 | 0.75 | 0.882 | -2.61 (inactive) | 0.322 | -0.0672
14 | COc1ccc(C#Cc2ccc3c(c2)[C@]2(C(=O)N3)[C@H](c3ccc(O)cc3)N3[C@H](c4ccccc4)[C@H](c4ccccc4)OC(=O)[C@H]3[C@@H]2C(=O)N2CCCCCCC2)cc1 | 3.42 | 0.524 | 0.858 | 0.488 | 1.39 | 1.01 | 1.25 | -0.263 (inactive) | 3.25 | 0.0914
15 | CC(C)N1CC=CC23O[C@@H]4C=CCOC(=O)[C@@H]4[C@H]2C(=O)N(CCO)[C@@H]3C1=O (stereo not given in full) | 0.283 | -1.72 | -0.187 | -0.484 | -1.11 | 0.247 | 1.02 | 0.188 (inactive) | -0.634 | -0.397
16 | CCC(CC)C(O)C1C=CC2C(=O)N(c3ccccc3)C(=O)C2N1Nc1ccc(C#N)cc1 (stereo not given) | 1.07 | 0.693 | 0.326 | 0.884 | 1.64 | 1.77 | 1.29 | -1.02 (inactive) | 1.22 | -0.271
17 | CCOC(=O)C[C@H]1[C@H](OC(=O)c2ccc(-c3ccccc3)cc2)[C@@H](NC(=O)c2ccc(-c3ccccc3)cc2)c2cc(OCCCO)ccc2N1C(=O)Cc1ccc(OC)cc1 | -0.263 | -0.0676 | -0.0525 | 0.0168 | 0.306 | 0.168 | -0.489 | 0.712 (inactive) | 0.425 | -0.226

Row | Compound | composite z-score [1] | composite z-score [2] | composite z-score [3] | composite z-score [4] | composite z-score [5] | composite z-score [6] | composite z-score [7] | z-score [8] | composite z-score [9] | composite z-score [10]
18 | C=CCC(OC(C)=O)[C@@H]1[C@@H](N(Cc2ccc(-c3ccccc3)cc2)C(=O)Cc2ccc(F)cc2)c2cc(OCCCO)ccc2N1C(=O)c1ccc2ccccc2n1 (stereo not given in full) | -0.12 | -0.0608 | 0.0198 | -0.372 | 0.0329 | 0.164 | -0.421 | -0.649 (inactive) | 0.167 | 0.0623
19 | C=C[C@@H](COC(C)=O)N(Cc1ccc([N+](=O)[O-])cc1)S(=O)(=O)c1ccc(Br)cc1 | 0.381 | -0.339 | 0.0258 | 0.642 | 1.1 | 0.668 | 1.12 | -1.5 (inactive) | 0.804 | -0.21
20 | COc1c(C)cc(-c2cc3c(c(-c4ccc(Oc5ccccc5)cc4)n2)[Si](C(C)C)(C(C)C)OC3)cc1C | -0.128 | -0.0685 | -0.147 | -0.114 | 0.104 | -0.0614 | -1.06 | 0.643 (inactive) | 0.0723 | -0.353
21 | Cc1ccc(S[C@]2(C(=O)NCc3ccccc3)CC(=O)N(Cc3ccccc3)[C@@H]2c2ccc(CO)cc2)cc1 | 0.264 | -0.443 | -0.0165 | 0.793 | -0.338 | 1.33 | 1.09 | -2.33 (inactive) | -0.0886 | -0.169
22 | CN(C)C(=O)[C@]1(CCC(=O)OC(C)(C)C)N=C(c2ccc(OCCCO)cc2)O[C@@H]1c1ccccc1N=[N+]=[N-] | 0.542 | 1.78 | 0.147 | 1.2 | 1.36 | 2.01 | 1.45 | 3.22 (inactive) | 1.43 | -0.0867
23 | O=C1C2C=CC(C(O)c3ccc(F)cc3)N(Nc3ccccc3)C2C(=O)N1c1ccccc1 (stereo not given) | 0.719 | 0.616 | 0.0332 | 0.407 | 0.314 | 0.828 | 1.14 | -1.65 (inactive) | 0.593 | 0.0053
24 | CC=CC(O)C1C=CC2C(=O)N(c3ccccc3)C(=O)C2N1Nc1ccc(C(C)C)cc1 (stereo not given) | 0.0035 | 0.238 | 0.125 | 0.771 | 1.65 | 1.52 | 1.26 | 0.715 (inactive) | 1.16 | -0.0024
25 | CC(C)NC(=O)[C@@H]1c2ccccc2C(=O)N(Cc2ccccc2)[C@H]1c1ccc(CO)cc1 | 0.726 | 0.0445 | 0.0411 | 0.365 | -1.1 | 1.06 | 1.36 | -1.1 (inactive) | -0.194 | -0.191
26 | O=C1O[C@H](c2ccccc2)[C@H](c2ccccc2)N2[C@H]1[C@@H](C(=O)NC[C@H](O)c1ccccc1)[C@]1(C(=O)Nc3ccc(C#CCCO)cc31)[C@H]2c1ccc(O)cc1 | 0.326 | -0.543 | -0.103 | -0.465 | -0.42 | 0.0538 | -0.51 | 0.08 (inactive) | -0.445 | 0.245
27 | O=C1N(CCS(=O)(=O)c2ccccc2)Cc2ccccc2C[C@]12N=C(c1ccc(OCCCO)cc1)O[C@@H]2c1ccccc1 | 1.36 | 0.97 | 0.0901 | -0.0674 | 0.633 | 1.33 | 1.31 | -0.436 (inactive) | 0.607 | -0.27
28 | CN1CCC(CCCO)=CC1c1ccc(CN2CCCC2)cc1 (stereo not given) | 1.16 | 2.31 | 0.0626 | 0.789 | 1.12 | 1.7 | 1.27 | 0.745 (inactive) | 0.612 | -0.0237
29 | COc1cc(CO)ccc1OC(C)=O | -0.651 | 0.336 | -0.0279 | 0.28 | 0.382 | 0.34 | 0.707 | -0.847 (inactive) | 0.195 | 0.122
30 | CN1C=C(C(=O)OCCS(C)(=O)=O)C(C(=O)OCCS(C)(=O)=O)=CC(CCCO)=CC1C1CC1 (stereo not given) | -0.135 | 0.0461 | -0.128 | 0.427 | 0.213 | 1.04 | 1.25 | -0.483 (inactive) | -0.0228 | -0.0618
31 | CCOC(=O)C[C@H]1[C@H](OC(=O)c2ccc(-c3ccccc3)cc2)[C@@H](NC(=O)c2ccc3ccccc3c2)c2cc(OCCCO)ccc2N1C(=O)Cc1ccc(OC)cc1 | -0.325 | 0.228 | 0.0325 | 0.0493 | 0.425 | 0.15 | -0.733 | 1.21 (inactive) | 0.628 | -0.134
32 | C=C(CCCC)/C(=C/C[C@H](OC(C)=O)c1ccc(CO)o1)c1cnc2ccccc2c1 | -0.472 | 0.773 | -0.0749 | 1.14 | 1.1 | 0.963 | 1.26 | 0.13 (inactive) | 0.13 | 0.0505
33 | [N-]=[N+]=Nc1ccccc1[C@H]1OC(c2ccc(OCCCO)cc2)=N[C@@]1(CCS(=O)(=O)c1ccccc1)C(=O)O | 1.13 | 0.298 | 0.051 | 0.0993 | 0.402 | 0.826 | 0.67 | 3.83 (inactive) | 0.697 | -0.189
